Test results taken from PubChem BioAssay AID1159580 (chemical genetic matrix, 2015).
About 2,000 (36%) of roughly 5,500 compounds were called active. Inconclusive results (about 18%) are left out. Cut-off read from the data, not from the text of the source: active = normalized growth mostly below about 0.91 (no sharp cut-off); inconclusive = no clear call, values can overlap the other calls; inactive = mostly above about 0.92. The list shows a part of the results.

Assay: chemical genetic growth profiling, strain panel (AID 1159580);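 note: tested at 20 µM; growth read once vehicle control cultures reached saturation at 30 °C; 1 = growth at the plate median or of vehicle wells; lower values mean less growth of the strain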
Settings: growth OD

Measured: normalized growth

C[C@@H]([C@H](O)c1ccccc1)N(C)C
inactive: S. cerevisiae deletion strains, locus YAL013W, strain DEP1, hits give low values 1.01 | S. cerevisiae deletion strains, locus YAL021C, strain ccr4, hits give low values 1.01 | S. cerevisiae deletion strains, locus YAL026C, strain drs2, hits give low values 1.01 | S. cerevisiae deletion strains, locus YAL030W, strain snc1, hits give low values 1.02 | S. cerevisiae deletion strains, locus YBL061C, strain skt5, hits give low values 1.01 | S. cerevisiae deletion strains, locus YBR009C, strain hhf1, hits give low values 1.01 | S. cerevisiae deletion strains, locus YBR021W, strain FUR4, hits give low values 0.983 | S. cerevisiae deletion strains, locus YBR023C, strain chs3, hits give low values 1.01 | S. cerevisiae deletion strains, locus YBR171W, strain sec66, hits give low values 1.03 | S. cerevisiae deletion strains, locus YBR229C, strain ROT2, hits give low values 1 | S. cerevisiae deletion strains, locus YBR231C, strain swc5, hits give low values 1.01 | S. cerevisiae deletion strains, locus YBR279W, strain paf1, hits give low values 1.02 | S. cerevisiae deletion strains, locus YCL011C, strain gbp2, hits give low values 1.01 | S. cerevisiae deletion strains, locus YCL016C, strain dcc1, hits give low values 1.01 | S. cerevisiae deletion strains, locus YCL029C, strain bik1, hits give low values 1 | S. cerevisiae deletion strains, locus YCL061C, strain MRC1, hits give low values 1.01 | S. cerevisiae deletion strains, locus YCL069W, strain vba3, hits give low values 1.01 | S. cerevisiae deletion strains, locus YCR088W, strain abp1, hits give low values 1.01 | S. cerevisiae deletion strains, locus YDL005C, strain med2, hits give low values 1.02 | S. cerevisiae deletion strains, locus YDL035C, strain GPR1, hits give low values 1.02 | S. cerevisiae deletion strains, locus YDL040C, strain nat1, hits give low values 1.02 | S. cerevisiae deletion strains, locus YDL074C, strain BRE1, hits give low values 0.999 | S. cerevisiae deletion strains, locus YDL101C, strain DUN1, hits give low values 1 | S. cerevisiae deletion strains, locus YDL134C, strain PPH21, hits give low values 1 | S. cerevisiae deletion strains, locus YDL185W, strain tfp1, hits give low values 1.01 | S. cerevisiae deletion strains, locus YDL192W, strain arf1, hits give low values 1.02 | S. cerevisiae deletion strains, locus YDR001C, strain nth1, hits give low values 1.01 | S. cerevisiae deletion strains, locus YDR069C, strain doa4, hits give low values 1.03 | S. cerevisiae deletion strains, locus YDR101C, strain arx1, hits give low values 0.981 | S. cerevisiae deletion strains, locus YDR137W, strain rgp1, hits give low values 0.984 | S. cerevisiae deletion strains, locus YDR150W, strain NUM1, hits give low values 1.01 | S. cerevisiae deletion strains, locus YDR159W, strain sac3, hits give low values 1.03 | S. cerevisiae deletion strains, locus YDR162C, strain NBP2, hits give low values 1.02 | S. cerevisiae deletion strains, locus YDR195W, strain ref2 1.01 | S. cerevisiae deletion strains, locus YDR297W, strain sur2, hits give low values 1.01 | S. cerevisiae deletion strains, locus YDR318W, strain mcm21, hits give low values 1.01 | S. cerevisiae deletion strains, locus YDR334W, strain swr1, hits give low values 1.02 | S. cerevisiae deletion strains, locus YDR335W, strain msn5, hits give low values 1.03 | S. cerevisiae deletion strains, locus YDR388W, hits give low values 1.01 | S. cerevisiae deletion strains, locus YDR392W, strain spt3, hits give low values 1.03 | S. cerevisiae deletion strains, locus YDR502C, strain sam2, hits give low values 1.01 | S. cerevisiae deletion strains, locus YEL003W, strain gim4, hits give low values 1.02 | S. cerevisiae deletion strains, locus YEL037C, strain rad23, hits give low values 1.01 | S. cerevisiae deletion strains, locus YEL061C, strain CIN8 (second series), hits give low values 1.01 | S. cerevisiae deletion strains, locus YEL061C, strain CIN8, hits give low values 1.01 | S. cerevisiae deletion strains, locus YER015W, strain faa2, hits give low values 1.01 | S. cerevisiae deletion strains, locus YER016W, strain bim1, hits give low values 1.02 | S. cerevisiae deletion strains, locus YER110C, hits give low values 1.01 | S. cerevisiae deletion strains, locus YER111C, strain swi4, hits give low values 1.01 | S. cerevisiae deletion strains, locus YER155C, strain BEM2 (second series), hits give low values 1.03 | S. cerevisiae deletion strains, locus YER155C, strain BEM2, hits give low values 1 | S. cerevisiae deletion strains, locus YER167W, strain BCK2, hits give low values 1.01 | S. cerevisiae deletion strains, locus YFR010W, strain ubp6, hits give low values 1.02 | S. cerevisiae deletion strains, locus YGL078C, strain dbp3, hits give low values 1.01 | S. cerevisiae deletion strains, locus YGL086W, strain mad1, hits give low values 0.997 | S. cerevisiae deletion strains, locus YGL167C, strain pmr1, hits give low values 0.956 | S. cerevisiae deletion strains, locus YGL173C, strain kem1, hits give low values 1.01 | S. cerevisiae deletion strains, locus YGL227W, strain vid30, hits give low values 1.01 | S. cerevisiae deletion strains, locus YGL240W, strain doc1, hits give low values 1.01 | S. cerevisiae deletion strains, locus YGL248W, strain PDE1, hits give low values 1 | S. cerevisiae deletion strains, locus YGL253W, strain hxk2, hits give low values 1.02 | S. cerevisiae deletion strains, locus YGR078C, strain PAC10, hits give low values 1.02 | S. cerevisiae deletion strains, locus YGR135W, strain pre9, hits give low values 1.03 | S. cerevisiae deletion strains, locus YGR252W, strain gcn5, hits give low values 1.02 | S. cerevisiae deletion strains, locus YHR013C, strain ard1, hits give low values 1.05 | S. cerevisiae deletion strains, locus YHR027C, strain rpn1, hits give low values 1.01 | S. cerevisiae deletion strains, locus YHR030C, strain SLT2, hits give low values 1.02 | S. cerevisiae deletion strains, locus YHR079C, strain IRE1 (second series), hits give low values 1.01 | S. cerevisiae deletion strains, locus YHR094C, strain hxt1, hits give low values 1.01 | S. cerevisiae deletion strains, locus YHR129C, strain ARP1, hits give low values 1.01 | S. cerevisiae deletion strains, locus YHR142W, strain chs7, hits give low values 1.01 | S. cerevisiae deletion strains, locus YHR200W, strain rpn10, hits give low values 1 | S. cerevisiae deletion strains, locus YIL066C, strain RNR3, hits give low values 1 | S. cerevisiae deletion strains, locus YIL073C, strain SPO22, hits give low values 1.05 | S. cerevisiae deletion strains, locus YIL125W, strain kgd1, hits give low values 1 | S. cerevisiae deletion strains, locus YIR030C, strain dcg1, hits give low values 1.01 | S. cerevisiae deletion strains, locus YJL092W, strain hpr5, hits give low values 1.01 | S. cerevisiae deletion strains, locus YJL095W, strain BCK1 (second series), hits give low values 1.02 | S. cerevisiae deletion strains, locus YJL095W, strain BCK1, hits give low values 0.996 | S. cerevisiae deletion strains, locus YJL115W, strain asf1, hits give low values 1.02 | S. cerevisiae deletion strains, locus YJL129C, strain trk1, hits give low values 1.03 | S. cerevisiae deletion strains, locus YJL134W, strain LCB3, hits give low values 1.01 | S. cerevisiae deletion strains, locus YJL154C, strain vps35, hits give low values 1.02 | S. cerevisiae deletion strains, locus YJL164C, strain tpk1, hits give low values 1.02 | S. cerevisiae deletion strains, locus YJL166W, strain qcr8, hits give low values 1.02 | S. cerevisiae deletion strains, locus YJL168C, strain set2, hits give low values 1 | S. cerevisiae deletion strains, locus YJL187C, strain SWE1 (second series), hits give low values 0.993 | S. cerevisiae deletion strains, locus YJL187C, strain SWE1, hits give low values 1.02 | S. cerevisiae deletion strains, locus YJR043C, strain POL32, hits give low values 1.01 | S. cerevisiae deletion strains, locus YJR075W, strain HOC1, hits give low values 1 | S. cerevisiae deletion strains, locus YKL009W, strain mrt4, hits give low values 1.02 | S. cerevisiae deletion strains, locus YKL068W, hits give low values 1 | S. cerevisiae deletion strains, locus YKL085W, strain MDH1 (second series), hits give low values 1.02 | S. cerevisiae deletion strains, locus YKL085W, strain MDH1, hits give low values 1.02 | S. cerevisiae deletion strains, locus YKL160W, strain elf1, hits give low values 1.01 | S. cerevisiae deletion strains, locus YKL190W, strain CNB1, hits give low values 1.02 | S. cerevisiae deletion strains, locus YKR001C, strain vps1, hits give low values 1 | S. cerevisiae deletion strains, locus YKR026C, strain gcn3, hits give low values 1.01 | S. cerevisiae deletion strains, locus YKR091W, strain srl3, hits give low values 1.01 | S. cerevisiae deletion strains, locus YLL001W, strain dnm1, hits give low values 1.01 | S. cerevisiae deletion strains, locus YLL026W, hits give low values 1.01 | S. cerevisiae deletion strains, locus YLL041C, strain sdh2, hits give low values 1.02 | S. cerevisiae deletion strains, locus YLR027C, strain aat2, hits give low values 1.01 | S. cerevisiae deletion strains, locus YLR039C, strain RIC1, hits give low values 1.03 | S. cerevisiae deletion strains, locus YLR058C, strain SHM2, hits give low values 1.01 | S. cerevisiae deletion strains, locus YLR102C, strain apc9, hits give low values 1 | S. cerevisiae deletion strains, locus YLR221C, strain rsa3, hits give low values 1.01 | S. cerevisiae deletion strains, locus YLR258W, strain gsy2, hits give low values 1.01 | S. cerevisiae deletion strains, locus YLR262C, strain YPT6 (second series), hits give low values 1 | S. cerevisiae deletion strains, locus YLR262C, strain YPT6, hits give low values 1 | S. cerevisiae deletion strains, locus YLR268W, strain sec22, hits give low values 1.01 | S. cerevisiae deletion strains, locus YLR320W, strain mms22, hits give low values 1.02 | S. cerevisiae deletion strains, locus YLR330W, strain CHS5, hits give low values 1.01 | S. cerevisiae deletion strains, locus YLR342W, strain FKS1 (second series), hits give low values 1.03 | S. cerevisiae deletion strains, locus YLR342W, strain FKS1, hits give low values 1.02 | S. cerevisiae deletion strains, locus YLR357W, strain rsc2, hits give low values 1.04 | S. cerevisiae deletion strains, locus YLR370C, strain arc18, hits give low values 1.01 | S. cerevisiae deletion strains, locus YLR371W, strain rom2, hits give low values 1 | S. cerevisiae deletion strains, locus YLR384C, strain iki3, hits give low values 1.02 | S. cerevisiae deletion strains, locus YLR418C, strain cdc73, hits give low values 1.04 | S. cerevisiae deletion strains, locus YML016C, strain PPZ1, hits give low values 1.01 | S. cerevisiae deletion strains, locus YML032C, strain rad52, hits give low values 1 | S. cerevisiae deletion strains, locus YML120C, strain ndi1, hits give low values 1.02 | S. cerevisiae deletion strains, locus YML124C, strain tub3, hits give low values 1.01 | S. cerevisiae deletion strains, locus YMR058W, strain fet3, hits give low values 1.02 | S. cerevisiae deletion strains, locus YMR078C, strain ctf18, hits give low values 1.01 | S. cerevisiae deletion strains, locus YMR125W, strain sto1, hits give low values 1.02 | S. cerevisiae deletion strains, locus YMR129W, hits give low values 1.02 | S. cerevisiae deletion strains, locus YMR205C, strain PFK2, hits give low values 1.02 | S. cerevisiae deletion strains, locus YMR223W, strain ubp8, hits give low values 1.04 | S. cerevisiae deletion strains, locus YMR231W, strain pep5, hits give low values 1.01 | S. cerevisiae deletion strains, locus YMR307W, strain GAS1, hits give low values 1.02 | S. cerevisiae deletion strains, locus YNL067W, strain RPL9B, hits give low values 0.999 | S. cerevisiae deletion strains, locus YNL071W, strain lat1, hits give low values 1.01 | S. cerevisiae deletion strains, locus YNL153C, strain GIM3, hits give low values 0.985 | S. cerevisiae deletion strains, locus YNL209W, strain ssb2, hits give low values 1.02 | S. cerevisiae deletion strains, locus YNL233W, strain BNI4, hits give low values 0.982 | S. cerevisiae deletion strains, locus YNL248C, strain rpa49, hits give low values 1 | S. cerevisiae deletion strains, locus YNL250W, strain rad50, hits give low values 1.05 | S. cerevisiae deletion strains, locus YNL271C, strain bni1, hits give low values 1.01 | S. cerevisiae deletion strains, locus YNL298W, strain CLA4, hits give low values 1.02 | S. cerevisiae deletion strains, locus YNL307C, strain MCK1, hits give low values 1.01 | S. cerevisiae deletion strains, locus YNL322C, strain KRE1 (second series), hits give low values 1 | S. cerevisiae deletion strains, locus YNR049C, strain mso1, hits give low values 1.01 | S. cerevisiae deletion strains, locus YNR052C, strain pop2, hits give low values 1 | S. cerevisiae deletion strains, locus YOL006C, strain TOP1, hits give low values 1 | S. cerevisiae deletion strains, locus YOL012C, strain htz1 0.634 | S. cerevisiae deletion strains, locus YOL147C, strain pex11, hits give low values 1.01 | S. cerevisiae deletion strains, locus YOR001W, strain rrp6, hits give low values 1.01 | S. cerevisiae deletion strains, locus YOR061W, strain CKA2, hits give low values 1.01 | S. cerevisiae deletion strains, locus YOR069W, strain VPS5, hits give low values 1 | S. cerevisiae deletion strains, locus YOR070C, strain gyp1, hits give low values 1.02 | S. cerevisiae deletion strains, locus YOR080W, strain dia2, hits give low values 1.03 | S. cerevisiae deletion strains, locus YOR083W, strain WHI5, hits give low values 1.02 | S. cerevisiae deletion strains, locus YOR106W, strain vam3, hits give low values 1.01 | S. cerevisiae deletion strains, locus YOR136W, strain idh2, hits give low values 1 | S. cerevisiae deletion strains, locus YOR144C, strain elg1, hits give low values 1.01 | S. cerevisiae deletion strains, locus YOR184W, strain ser1, hits give low values 1.01 | S. cerevisiae deletion strains, locus YOR265W, strain rbl2, hits give low values 1.02 | S. cerevisiae deletion strains, locus YOR270C, strain vph1, hits give low values 1.03 | S. cerevisiae deletion strains, locus YOR290C, strain snf2, hits give low values 1.01 | S. cerevisiae deletion strains, locus YOR316C, strain cot1, hits give low values 1.01 | S. cerevisiae deletion strains, locus YPL051W, strain arl3, hits give low values 1.01 | S. cerevisiae deletion strains, locus YPL078C, strain atp4, hits give low values 1.02 | S. cerevisiae deletion strains, locus YPL106C, strain sse1, hits give low values 1.03 | S. cerevisiae deletion strains, locus YPL240C, strain hsp82, hits give low values 1.02 | S. cerevisiae deletion strains, locus YPR119W, strain clb2, hits give low values 1.01 | S. cerevisiae deletion strains, locus YPR141C, strain kar3, hits give low values 1 | S. cerevisiae deletion strains, locus YPR163C, strain tif3, hits give low values 1.01 | S. cerevisiae deletion strains, locus YPR167C, strain met16, hits give low values 1 | S. cerevisiae deletion strains, strain wtn01, hits give low values 1.01 | S. cerevisiae strains, strain wild type, hits give low values 1.01
